PubChem BioAssay (NCATS)
Results filed as inconclusive are left out. Active and inactive are the calls of the source. Unless noted, calls come from the whole dose curve; as a rule, active = well fitted curve in the direction sought with a large enough effect; inconclusive = small, poorly fitted or top-dose-only effect, or another doubt; inactive = no such curve, though single readings can be large; an effect the other way counts as inactive or inconclusive.

Key:
[1] = target: Rap guanine nucleotide exchange factor 3 (Homo sapiens) (UniProt O95398); test: Confirmatory qHTS for agonist of cAMP-regulated guanine nucleotide exchange factor 3 (EPAC1) (AID 1645881);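 note: EPAC1 catalysed release of BODIPY-GDP from Rap1B seen as fluorescence loss; 100% = effect of cAMP agonist control; nearly all actives have a fitted effect of over 75% in size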
[2] = target: Rap guanine nucleotide exchange factor 4 (Homo sapiens) (UniProt Q8WZA2); test: Confirmatory qHTS for agonist of cAMP-regulated guanine nucleotide exchange factor 4 (EPAC2) (AID 1645884);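 note: nucleotide exchange releases bodipy-GDP from Rap1 and this lowers its fluorescence; % is set by controls: 0 for no effect and ±100 for the full control effect; nearly all actives have a fitted effect of over 65% in size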
[3] = target: Rap guanine nucleotide exchange factor 4 (Homo sapiens) (UniProt Q8WZA2); test: Confirmatory qHTS for antagonist of cAMP-regulated guanine nucleotide exchange factor 4 (EPAC2) (AID 1645885); note: nearly all actives have a fitted effect of over 25% in size; note: potency is the fitted concentration of half-maximal effect
[4] = target: Rap guanine nucleotide exchange factor 3 (Homo sapiens) (UniProt O95398); test: Counterscreen qHTS for agonist of cAMP-regulated guanine nucleotide exchange factor 3 (EPAC1) (AID 1645889); note: % of control where 0% means no effect; nearly all actives have a fitted effect of over 40% in size
How it was run: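 Rap1B-BODIPY-GDP 250 nM + GDP 50 uM; cpds 7-pt, final 9.74 nM–152 uM (activator mode) or from 7.32 nM upwards (inhibitor mode); RT; FI 480/540 nm at 5 and 30 min, then ± cAMP, reread.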

[5] = target: Lysosomal acid glucosylceramidase (Homo sapiens) (UniProt P04062); test: Glucocerebrosidase-p2 (AID 348; in the data active = potency below about 10 µM; note: potency is the fitted concentration of half-maximal effect); details: purified GBA, blue fluorogenic substrate, 40 min
How it was run: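 Normal human glucocerebrosidase (0.2 nM) with blue fluorogenic substrate (80 uM final) in citrate/phosphate pH 5.9 with 10mM sodium taurocholate, 0.01% tween-20; 40 min RT, NaOH/glycine stop; fluorescence Ex 365/Em 440; AC50 from a titration from 0.6 nM upwards.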

[6] = AP1 Signaling Pathway (AID 357; active = well fitted curve in either direction with a large enough effect, not every such curve was filed as active;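 note: ME-180 reporter cells stimulated with EGF at its EC50 level; % is set by controls: 0 for no effect and ±100 for the full control effect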); details: ME-180 (cervical carcinoma) AP-1-bla reporter, EGF-induced, beta-lactamase ratio, 5 h; at 7.69 µM (top of the series) unless noted
How it was run: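 Beta-lactamase reporter under AP-1 response element, ME-180 background. Stimulus: EC50 EGF. Compound exposure 5 h, 37 °C. Detection: CCF4, 2.5 h RT, 460/530 nm. Values: AC50 from titration.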

[7] = target: Cytochrome P450 1A2 (Homo sapiens) (UniProt P05177); test: p450-cyp1a2 (AID 410; calls by dose curve; note: potency is the fitted concentration of half-maximal effect)
How it was run: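 Luminescent demethylation readout: Luciferin-ME (100uM, equal to Km) turned over by 20nM CYP1A2 for 60 min at room temperature after NADPH regeneration addition, following 10 min compound preincubation. Normalization used 57 uM furafylline as full inhibition.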

[8] = NFAT Signaling Pathway (AID 444; active = well fitted curve in either direction with a large enough effect, not every such curve was filed as active;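 note: carbachol stimulus at about its EC50 of 1 µM final; % is set by controls: 0 for no effect and ±100 for the full control effect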); details: Jurkat NFAT-bla M1, carbachol, beta-lactamase ratio, 5 h; at 7.69 µM (top of the series) unless noted
How it was run: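 Read-out: CCF4 FRET ratio (460 nm/530 nm) after 1 h RT dye loading, used for %activity and AC50 from titration series. Cells: Jurkat NFAT-β-lactamase/M1 line, treated with compound plus 1 uM carbachol for 5 h, 37 °C.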

[9] = Stat Signaling Pathway (AID 446; active = well fitted curve in either direction with a large enough effect, not every such curve was filed as active;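 note: ME-180 cervical cancer cells given 40 pM IL-6 alongside compound; SIE-controlled beta-lactamase reporter measured as 460/530 nm FRET emission ratio; % is set by controls: 0 for no effect and ±100 for the full control effect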)
How it was run: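 Overnight-plated ME-180 cells bearing a STAT Inducible Element beta-lactamase reporter; 5 h co-exposure to compound and 40 pM IL-6; values normalized to 300 pM IL-6 and 125 nM JAK inhibitor controls.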

[10] = target: Glucocorticoid receptor (Homo sapiens) (UniProt P04150); test: GR-GFP Redistribution (AID 450;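 active = compounds whose dose series gives a full or clear partial fitted curve of increased nuclear translocation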; note: potency is the fitted concentration of half-maximal effect); details: U2OS GR-GFP nuclear translocation, laser cytometry, 2 h
[11] = target: Mitogen-activated protein kinase 10 (Mus musculus) (UniProt Q61831); test: JNK3 AlphaScreen Assay (AID 530; active = well fitted curve in either direction with a large enough effect, not every such curve was filed as active;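 note: kinase came from lysate of stimulated human HepG2 cells; signal reports phosphorylation of biotinylated GST-cJun 1-79 at Ser73 with 10 µM ATP; % is set by controls: 0 for no effect and ±100 for the full control effect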)
How it was run: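 qHTS titrations with 15 min compound pre-incubation before adding ATP (10 uM final). Read-out: AlphaScreen of Ser73-phosphorylated biotin-GST-cJun using HepG2 lysate JNK3 activated by IL-1β and TNFα.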

[12] = target: Cytochrome P450 3A4 (Homo sapiens) (UniProt P08684); test: qHTS Assay for Activators of Cytochrome P450 3A4 (AID 885); note: nearly all actives have a fitted effect of over 65% in size
How it was run: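 Using 20nM recombinant human CYP3A4 in potassium phosphate (200mM), substrate Luciferin-PPXE at 25uM, luminescent luciferin detection followed a 60-min RT NADPH reaction; data scaled to 57 uM ketoconazole.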

Chain of Rap guanine nucleotide exchange factor 3 (Homo sapiens) (O95398 whole entry, looked up): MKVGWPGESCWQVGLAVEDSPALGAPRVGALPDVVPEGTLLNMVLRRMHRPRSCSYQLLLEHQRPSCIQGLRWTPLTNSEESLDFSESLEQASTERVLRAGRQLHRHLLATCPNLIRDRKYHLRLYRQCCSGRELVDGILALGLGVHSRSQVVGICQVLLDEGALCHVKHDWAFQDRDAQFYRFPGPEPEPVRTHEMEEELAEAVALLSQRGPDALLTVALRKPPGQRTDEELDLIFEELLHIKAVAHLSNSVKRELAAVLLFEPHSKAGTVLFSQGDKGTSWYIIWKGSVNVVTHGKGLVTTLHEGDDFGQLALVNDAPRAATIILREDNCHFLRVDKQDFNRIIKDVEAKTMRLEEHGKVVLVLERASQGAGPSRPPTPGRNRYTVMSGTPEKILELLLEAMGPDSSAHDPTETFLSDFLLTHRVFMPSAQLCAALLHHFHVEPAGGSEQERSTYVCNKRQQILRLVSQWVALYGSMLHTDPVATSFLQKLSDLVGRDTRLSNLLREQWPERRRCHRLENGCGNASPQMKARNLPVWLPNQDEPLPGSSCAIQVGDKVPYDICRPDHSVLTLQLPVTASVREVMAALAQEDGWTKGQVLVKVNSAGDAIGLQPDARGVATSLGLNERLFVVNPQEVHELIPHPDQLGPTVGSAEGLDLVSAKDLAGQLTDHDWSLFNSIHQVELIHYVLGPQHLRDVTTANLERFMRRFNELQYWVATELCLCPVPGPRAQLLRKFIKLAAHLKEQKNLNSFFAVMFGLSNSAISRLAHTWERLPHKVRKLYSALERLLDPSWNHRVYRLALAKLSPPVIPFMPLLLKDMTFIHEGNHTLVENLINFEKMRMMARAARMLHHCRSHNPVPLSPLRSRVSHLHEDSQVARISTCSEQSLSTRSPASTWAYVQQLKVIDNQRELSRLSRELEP
Chain of Rap guanine nucleotide exchange factor 4 (Homo sapiens) (Q8WZA2 whole entry, looked up): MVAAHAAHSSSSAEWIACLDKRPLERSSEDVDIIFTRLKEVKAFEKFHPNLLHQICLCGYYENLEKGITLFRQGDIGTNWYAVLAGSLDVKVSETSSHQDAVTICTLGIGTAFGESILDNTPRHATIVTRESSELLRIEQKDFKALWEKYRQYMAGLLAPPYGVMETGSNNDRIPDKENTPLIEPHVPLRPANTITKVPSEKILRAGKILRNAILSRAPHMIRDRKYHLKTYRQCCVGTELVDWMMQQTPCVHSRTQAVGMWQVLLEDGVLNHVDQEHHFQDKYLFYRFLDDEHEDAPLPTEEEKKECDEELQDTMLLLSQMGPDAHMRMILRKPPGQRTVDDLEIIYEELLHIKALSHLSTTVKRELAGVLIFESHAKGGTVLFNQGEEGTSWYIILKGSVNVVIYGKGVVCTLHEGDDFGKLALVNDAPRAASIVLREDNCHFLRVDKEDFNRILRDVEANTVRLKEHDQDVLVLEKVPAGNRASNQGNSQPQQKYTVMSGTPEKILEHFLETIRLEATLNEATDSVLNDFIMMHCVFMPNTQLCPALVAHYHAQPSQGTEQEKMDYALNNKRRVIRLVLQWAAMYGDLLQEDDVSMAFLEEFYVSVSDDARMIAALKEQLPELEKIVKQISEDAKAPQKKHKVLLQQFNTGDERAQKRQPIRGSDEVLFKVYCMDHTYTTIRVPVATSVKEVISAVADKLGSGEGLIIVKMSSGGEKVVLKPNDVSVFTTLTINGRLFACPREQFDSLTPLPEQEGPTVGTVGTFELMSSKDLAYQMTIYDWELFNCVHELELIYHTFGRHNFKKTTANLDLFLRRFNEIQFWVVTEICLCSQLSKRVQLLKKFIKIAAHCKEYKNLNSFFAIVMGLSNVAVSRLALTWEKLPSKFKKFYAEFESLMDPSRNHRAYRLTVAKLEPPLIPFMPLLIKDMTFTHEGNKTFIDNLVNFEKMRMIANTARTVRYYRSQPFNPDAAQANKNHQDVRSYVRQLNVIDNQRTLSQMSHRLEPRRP
Chain of Cytochrome P450 3A4 (Homo sapiens) (P08684 whole entry, looked up): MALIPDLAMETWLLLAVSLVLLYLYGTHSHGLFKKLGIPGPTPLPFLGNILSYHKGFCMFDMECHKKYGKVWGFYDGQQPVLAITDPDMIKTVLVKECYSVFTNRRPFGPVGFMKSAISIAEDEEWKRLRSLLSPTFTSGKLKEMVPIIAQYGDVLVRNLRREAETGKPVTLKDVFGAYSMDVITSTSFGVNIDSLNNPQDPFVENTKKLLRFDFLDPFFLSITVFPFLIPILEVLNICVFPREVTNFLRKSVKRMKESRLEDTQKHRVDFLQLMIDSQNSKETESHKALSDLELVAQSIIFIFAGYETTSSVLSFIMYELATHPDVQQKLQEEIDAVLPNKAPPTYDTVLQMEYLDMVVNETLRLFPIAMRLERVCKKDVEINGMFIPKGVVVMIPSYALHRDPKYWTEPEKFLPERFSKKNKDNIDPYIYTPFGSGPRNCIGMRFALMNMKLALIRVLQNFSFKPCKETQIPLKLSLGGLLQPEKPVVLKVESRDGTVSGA
Chain of Cytochrome P450 1A2 (Homo sapiens) (P05177 whole entry, looked up): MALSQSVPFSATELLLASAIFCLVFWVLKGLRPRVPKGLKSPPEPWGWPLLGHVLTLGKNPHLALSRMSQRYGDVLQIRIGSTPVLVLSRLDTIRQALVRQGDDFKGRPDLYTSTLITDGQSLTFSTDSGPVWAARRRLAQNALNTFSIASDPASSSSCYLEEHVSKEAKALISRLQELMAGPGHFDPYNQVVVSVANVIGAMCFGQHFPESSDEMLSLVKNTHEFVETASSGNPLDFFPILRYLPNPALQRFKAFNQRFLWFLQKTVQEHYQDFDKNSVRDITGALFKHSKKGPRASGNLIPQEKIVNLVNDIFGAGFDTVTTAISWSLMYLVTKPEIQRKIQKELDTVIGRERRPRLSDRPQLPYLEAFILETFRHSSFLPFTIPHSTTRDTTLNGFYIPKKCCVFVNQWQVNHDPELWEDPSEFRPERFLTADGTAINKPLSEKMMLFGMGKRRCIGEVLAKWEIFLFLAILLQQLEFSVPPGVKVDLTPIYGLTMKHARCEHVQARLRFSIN
Chain of Lysosomal acid glucosylceramidase (Homo sapiens) (P04062 whole entry, looked up): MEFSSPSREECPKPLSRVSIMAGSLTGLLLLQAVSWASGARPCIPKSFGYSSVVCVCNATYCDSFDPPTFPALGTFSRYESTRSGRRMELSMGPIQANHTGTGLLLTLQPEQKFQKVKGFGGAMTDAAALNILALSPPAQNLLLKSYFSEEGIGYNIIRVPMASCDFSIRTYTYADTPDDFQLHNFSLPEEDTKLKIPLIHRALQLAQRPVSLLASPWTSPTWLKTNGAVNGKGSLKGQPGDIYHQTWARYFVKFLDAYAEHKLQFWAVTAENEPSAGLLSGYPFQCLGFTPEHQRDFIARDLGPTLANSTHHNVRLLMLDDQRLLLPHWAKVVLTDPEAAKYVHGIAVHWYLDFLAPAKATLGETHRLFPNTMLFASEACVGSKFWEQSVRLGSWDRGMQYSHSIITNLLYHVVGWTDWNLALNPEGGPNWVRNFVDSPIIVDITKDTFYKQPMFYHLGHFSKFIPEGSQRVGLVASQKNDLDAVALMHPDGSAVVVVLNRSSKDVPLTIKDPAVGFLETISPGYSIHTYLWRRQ
Chain of Glucocorticoid receptor (Homo sapiens) (P04150 whole entry, looked up): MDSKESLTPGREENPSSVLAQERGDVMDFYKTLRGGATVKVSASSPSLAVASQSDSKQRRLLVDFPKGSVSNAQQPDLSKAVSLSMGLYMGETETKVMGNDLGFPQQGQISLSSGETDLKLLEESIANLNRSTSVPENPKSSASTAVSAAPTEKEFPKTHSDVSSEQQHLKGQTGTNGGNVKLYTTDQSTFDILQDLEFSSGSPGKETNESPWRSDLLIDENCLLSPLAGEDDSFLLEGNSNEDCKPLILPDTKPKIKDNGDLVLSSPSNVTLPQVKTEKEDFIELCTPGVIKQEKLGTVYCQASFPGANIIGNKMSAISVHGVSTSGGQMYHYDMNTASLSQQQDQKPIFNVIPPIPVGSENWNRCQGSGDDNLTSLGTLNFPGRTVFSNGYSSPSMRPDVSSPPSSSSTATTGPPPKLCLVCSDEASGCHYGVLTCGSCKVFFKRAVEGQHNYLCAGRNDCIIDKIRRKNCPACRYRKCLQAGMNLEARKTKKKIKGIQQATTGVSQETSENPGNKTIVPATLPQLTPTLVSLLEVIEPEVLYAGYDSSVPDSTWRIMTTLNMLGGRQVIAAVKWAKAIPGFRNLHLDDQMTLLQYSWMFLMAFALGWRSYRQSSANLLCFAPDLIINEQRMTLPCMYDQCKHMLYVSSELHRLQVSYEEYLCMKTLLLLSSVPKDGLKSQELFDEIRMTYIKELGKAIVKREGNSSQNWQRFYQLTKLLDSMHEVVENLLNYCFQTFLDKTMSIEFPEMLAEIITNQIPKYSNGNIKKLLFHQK

CCCCOC(=O)C1=C(C)Nc2nnnn2C1c1ccccc1Cl (stereo not given)
inactive: Potency [1] | Potency [2] | Potency [3] | Potency [4]

CC1Sc2ccc(C#N)cc2N(Cc2cccc(C(F)(F)F)c2)C1=O (stereo not given)
inactive: Potency [1] | Potency [2] | Potency [3] | Potency [4]

COc1cccc(C(=O)/C=C/c2ccc(OCC#N)c(OC)c2)c1
inactive: Potency [1] | activation [2] 0% [at 17.1 µM, percent relative to cAMP agonist control] | Potency [3] | activation [4] 12.6% [at 30.8 µM]

COc1ccc(N2C(=O)CSC23C(=O)N(Cc2cccc(C(F)(F)F)c2)c2ccccc23)cc1 (stereo not given)
inactive: Potency [1] | Potency [2] | outcome [3] inactive [at 12.7 µM] | Potency [4]

C[C@H]1CN([C@@H](C)CO)S(=O)(=O)c2ccc(Br)cc2O[C@@H]1CN(C)Cc1ccccc1
active: Potency [3] 23.9 µM
inactive: Potency [1] | Potency [2] | Potency [4]

CCCCC[C@@H](C)N1C[C@H](COCc2ccccc2)Oc2cc(N3CC[C@@H](O)C3)ccc2S1(=O)=O
inactive: Potency [1] | Potency [2] | Potency [3] | Potency [4]

COC(=O)CC1(c2ccc(OC)cc2)C(=O)c2ccccc2C1=O
inactive: Potency [1] | Potency [2] | Potency [3] | Potency [4]

CC(Oc1ccc(Cl)cc1Cl)C(=O)NC1=NN(c2ccccc2)C(=O)C1 (stereo not given)
inactive: Potency [1] | Potency [2] | Potency [3] | Potency [4]

CN(C)c1ncc2ncc(=O)n(Cc3cccs3)c2n1
inactive: Potency [5] > 11.4 µM | activity change, negative = inhibition [6] -12.8% | activity change, negative = inhibition [8] -18.4% | outcome [9] | Potency [10] > 9.22 µM | Potency [11] | outcome [12] | Potency [1] | Potency [2]
active: Potency [7] 1.58 µM | Potency [3] 39.3 µM

COCOCCn1cc(CN2CCS(=O)(=O)N(Cc3ccc(-c4ccc(F)cc4)cc3)C(CC(C)C)C2=O)nn1 (stereo not given)
active: Potency [3] 8.49 µM
inactive: Potency [1] | Potency [2] | Potency [4]

Cc1ccc(NS(=O)(=O)c2ccc(C(=O)N3CC(C)CC(C)C3)cc2)cc1 (stereo not given)
inactive: Potency [1] | Potency [2] | Potency [3] | Potency [4]

CCCCn1c(CNC(=O)C23CC4CC(CC(C4)C2)C3)nnc1SCC(=O)Nc1nnc(C)s1
inactive: Potency [1] | activation [2] 3.57% [at 17.1 µM, percent relative to cAMP agonist control] | Potency [3] | activation [4] 1.72% [at 30.8 µM]

O=C(Nc1ccc(Cl)cc1)Nc1ccccc1NS(=O)(=O)c1cccs1
inactive: Potency [1] | activation [2] 7.96% [at 17.1 µM, percent relative to cAMP agonist control] | Potency [3] | activation [4] 27.1% [at 30.8 µM]

CC(C)CCOP(=O)(c1ccc(N(C)C)cc1)C(O)c1c(Cl)cccc1Cl (stereo not given)
inactive: Potency [1] | activation [2] 13.3% [at 17.1 µM, percent relative to cAMP agonist control] | Potency [3] | activation [4] 2.73% [at 30.8 µM]

CC1=CCC[C@@H]2[C@@](C)(CC/C(C)=C/C(=O)O)[C@H](C)CC[C@@]12C
inactive: Potency [1] | activation [2] 7.29% [at 17.1 µM, percent relative to cAMP agonist control] | Potency [3] | activation [4] 10.7% [at 30.8 µM]

O=C(O)c1cccc(Nc2ccc([N+](=O)[O-])c3nonc23)c1
inactive: Potency [1] | Potency [2] | Potency [3] | Potency [4]

C=CCn1c(SCC(=O)Nc2cc(Cl)ccc2C(=O)O)nc2sc(C)c(C)c2c1=O
inactive: Potency [1] | activation [2] 10.1% [at 17.1 µM, percent relative to cAMP agonist control] | Potency [3] | activation [4] 1.53% [at 30.8 µM]

Cc1ccc(N=Cc2cc3c(cc2[N+](=O)[O-])OCO3)cc1[N+](=O)[O-]
inactive: Potency [1] | activation [2] -8.35% [at 17.1 µM, percent relative to cAMP agonist control] | Potency [3] | activation [4] -2.33% [at 30.8 µM]

O=C(O)C(Cc1c[nH]c2ccccc12)NS(=O)(=O)c1ccc2ccccc2c1 (stereo not given)
inactive: Potency [1] | Potency [2] | Potency [3] | Potency [4]

O=C(CSc1nccn1Cc1ccc(Cl)cc1)Nc1ccc2c(c1)OCO2
inactive: Potency [1] | Potency [2] | Potency [3] | Potency [4]

Cc1cccc(N2CC(C(=O)Nc3nnc(SCC(=O)NCC4CCCO4)s3)CC2=O)c1 (stereo not given)
inactive: Potency [1] | Potency [2] | Potency [3] | Potency [4]

Nc1cc(OC(=O)c2cccs2)nn1S(=O)(=O)c1ccc(F)cc1
inactive: Potency [1] | Potency [2] | Potency [4]
active: Potency [3] 84.9 µM
